# DT40 TDP1 CPT: DT40-hTDP1 cell growth loss with CPT | chicken DT40 Tdp1-/-;hTDP1 cells + 20 nM CPT, ATP luminescence, 48 h | Potency, µM (series often up to 46.2 µM), usual class: inhibitors | hit rate 12% among 420,000; note: nearly all actives have a fitted effect of over 55% in size
#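 Cell growth measured by CellTiter-Glo luminescence after a minimum 48 h, 37 C compound exposure with 20 nM CPT in Tdp1-knockout DT40 cells stably expressing hTDP1, seeded 400/well; qHTS titration format.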
# HT1080 IDH1KD tx: toxicity to HT-1080 IDH1 knockdown cells (counter line) | HT-1080 IDH1 knockdown viability, ATP luminescence, 48 h | AID 686971 | hit rate 2% among 360,000 | Potency, µM (highest dose often 46.1 µM), usual class: cytotoxic
#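 In this qHTS, HT-1080 cells depleted of IDH1 are exposed for 48 h at 37 °C to compound titrations. Toxicity is scored from CellTiter-Glo luminescence, with DMSO as full viability and medium alone as none.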
# DT40 TDP1 no CPT: qHTS for Inhibitors of human tyrosyl-DNA phosphodiesterase 1 (TDP1): qHTS in cells in absence of CPT. hit rate 15% among 420,000. DT40 Tdp1-/- hTDP1 cells, no CPT, ATP luminescence, 48 h. Potency, µM (top dose mostly 46.2 µM), actives largely listed as inhibitors; note: nearly all actives have a fitted effect of over 55% in size
#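 Chicken DT40 Tdp1-/- cells complemented with human TDP1, screened without camptothecin (DMSO vehicle only), 400 cells/well. Compounds pin-transferred, cells incubated at 37 °C for at least 48 hr. Growth read as ATP-dependent luminescence (CellTiter-Glo, 30 min at RT).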
# HT1080-NT tox: kills 2HG-producing HT-1080-NT fibrosarcoma cells. hit rate 1.6% among 360,000. HT-1080-NT fibrosarcoma viability, CellTiter-Glo ATP luminescence, 48 h. Potency, µM (doses to about 46.1 µM), actives largely listed as cytotoxic;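 note: NT is the 2HG producing partner of a matched IDH1 knockdown line; nearly all actives have a fitted effect of over 55% in size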
#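 Viability by CellTiter-Glo luminescence after 48 h compound exposure at 37C of HT-1080-NT cells (750/well, RPMI, 5% FBS). % activity scaled between DMSO wells and medium-only wells, then curve-fitted and categorized by curve class.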
# TGFb inhibitor: inhibitors of TGF-b signaling | HepG2 CAGA-GFP TGF-b/SMAD3 reporter, GFP fluorescence, 18 h; TGF-beta stimulated, 500 pg/mL final | Potency, µM (series often up to 46.1 µM), hits mostly inhibitors | hit rate 1.2% among 410,000 | AID 588855; note: nearly all actives have a fitted effect of over 65% in size
#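 Inhibition was scored as loss of TGF-beta-induced (500 pg/mL final, 18 hours, 37 degrees C) GFP in HEPG2 cells carrying a CAGA-GFP reporter, in DMEM with 1% FBS. Well GFP was summed per cell; Activity was normalised to unstimulated and stimulated DMSO wells, then concentration-response fitting.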
# HepG2 viability: kills HepG2 cells in TGF-b inhibitor counter-screen; HepG2 CAGA-GFP viability, ATP luminescence, 18 h; Potency, µM (doses to about 46.1 µM), usual class: cytotoxic; hit rate 0.76% among 410,000
#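 HepG2 CAGA-GFP cells (1000/well, DMEM with 1% FBS) received compound, then TGF-beta at 500 pg/mL final, and were incubated 18 hours at 37 degrees C. Viability was read by CellTiter-Glo luminescence. Media-only wells were set as complete cell-killing and DMSO as no toxicity.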
# A number is an active result; n = inactive; u = inconclusive; x = not tested or not shown. Compounds with a hit are over-represented: about 17% of the library has one in this group of screens. Calls come from the whole dose curve; as a rule, active = well fitted curve in the direction sought with a large enough effect; inconclusive = small, poorly fitted or top-dose-only effect, or another doubt; inactive = no such curve, though single readings can be large; an effect the other way counts as inactive or inconclusive.
SMILES,DT40 TDP1 CPT,HT1080 IDH1KD tx,DT40 TDP1 no CPT,HT1080-NT tox,TGFb inhibitor,HepG2 viability
COC(=O)C(O)(c1ccc(N(C)C(=O)c2cccs2)cc1)C(F)(F)F (configuration not stated),3.3µM,n,u,n,n,n
COc1cc(/C=C2\C(=O)NC(=O)N(c3ccccc3)C2=O)c([N+](=O)[O-])cc1OC,n,n,n,n,u,n
O=C1Nc2cc(Cl)c(Cl)cc2N2CCNC[C@H]12,n,x,u,x,x,x
Cc1ccc(Cn2nc(C)c(C=O)c2Cl)cc1,n,n,n,n,n,n
COc1ccc(CCNCc2ccncc2)cc1,n,n,n,n,n,n
CCOc1ccc(NCc2cccn2-c2nnc(N3CCC(C(=O)NCC(C)c4ccccc4)CC3)s2)cc1 (configuration not stated),23.1µM,x,8.2µM,x,x,n
CCC(C)(C)n1nnnc1C(c1cccs1)N1CC=C(c2ccc(F)cc2)CC1 (configuration not stated),23.1µM,n,u,u,n,n
CCOc1ccc(NCc2cccn2-c2nnc(N3CCC(C(=O)NCc4ccc(C)cc4)CC3)s2)cc1,9.2µM,x,7.31µM,x,x,n
COC(=O)C1=C(c2ccc(OC)c(OC)c2)C[C@@H]2CC[C@H]1N2C(=O)NCCOc1ccccc1,u,n,n,n,u,n
COc1ccc(OC)c(N2C(=O)NC(=O)/C(=C/c3ccc([N+](=O)[O-])s3)C2=O)c1,16µM,n,16µM,n,u,n
Cc1ccc(C(C)C)c(OCC(=O)N2CCN(CCc3ccncc3)CC2)c1,u,x,u,x,n,n
Cn1c(=O)oc2cc(S(=O)(=O)N3CCCC(C(=O)Nc4ccccn4)C3)ccc21 (configuration not stated),u,n,n,n,u,n
Cc1ccc(OCC(=O)N2CCN(Cc3cccnc3)CC2)cc1,n,n,n,u,n,n
CCc1ccccc1Nc1nn2c(=O)c3ccc(C(=O)Nc4cc(C)cc(C)c4)cc3nc2s1,8.2µM,x,8.2µM,x,n,n
Cc1cc2ccccc2n1-c1ccc(C(=O)N2CCC(C(=O)NCc3ccc(Cl)cc3)CC2)s1,4.1µM,x,3.7µM,x,u,n
CCOc1ccc2nc(NC(=O)c3cccn(Cc4ccc(C)cc4)c3=O)sc2c1,n,x,n,x,n,n
CCCCCCOc1ccc(CN2CCN(CCO)CC2)cc1,16µM,u,21µM,u,n,n
CCOc1cc(C)cc2oc(=O)c3c(c12)CCCC3,n,n,n,n,n,n
C[C@@H]1C[C@H](Nc2ccccc2)c2ccccc2N1C(=O)c1cccnc1,7.3µM,n,4.6µM,n,n,n
O[C@@H]1[C@H](O)[C@H]2[C@@H](O)CCN2C[C@@H]1O,n,x,n,x,x,x
COc1ccc(-n2c(-c3ccco3)nc3ccccc3c2=O)cc1,u,n,23.1µM,n,n,n
C[C@@H]1O[C@@H](O[C@@H]2C=C3CC[C@@H]4[C@@H](CC[C@]5(C)[C@H](c6ccc(=O)oc6)CC[C@@]45O)[C@@]3(C)CC2)[C@H](O)[C@H](O)[C@H]1O,0.282µM,x,u,x,0.316µM,n
CCOC(=O)C1(CCOc2ccccc2)CCN(Cc2cccc(O)c2)CC1,u,u,u,u,n,n
CC[C@@H](CO)C1CC2NC3CC4(c5ccccc5N(C)[C@@H]24)C(O)C31 (some centres not stated),n,n,n,n,n,n
CO[C@H](C(=O)[C@@H](O)[C@@H](C)O)C1Cc2cc3cc(O[C@H]4C[C@@H](O[C@H]5C[C@@H](O)[C@H](O)[C@@H](C)O5)[C@@H](O)[C@@H](C)O4)c(C)c(O)c3c(O)c2C(=O)[C@H]1O[C@H]1C[C@@H](O[C@H]2C[C@@H](O[C@H]3C[C@](C)(O)[C@H](O)[C@@H](C)O3)[C@H](O)[C@@H](C)O2)[C@H](O)[C@@H](C)O1 (some centres not stated),0.075µM,x,0.084µM,x,x,x
SMILES,DT40 TDP1 CPT,HT1080 IDH1KD tx,DT40 TDP1 no CPT,HT1080-NT tox,TGFb inhibitor,HepG2 viability
Fc1ccc2c(c1)nnn2C1CCN(Cc2ccccc2)CC1,n,n,n,n,n,n
CC[C@@H](CO)NC(=O)[C@H]1C=C2c3cccc4[nH]cc(c34)C[C@H]2N(C)C1,n,x,n,x,x,x
Cc1ccc(NC(=O)C2CCCN(C(=O)c3cnn(-c4ccccc4)c3-n3cccc3)C2)cc1 (configuration not stated),14.6µM,x,18.4µM,x,u,n
CN1CCC2(CC1)CCN(C(=O)Oc1ccccc1)CC2,n,x,n,x,x,x
CC(=O)C1(c2ccccc2)CCN(C(=O)C2CCC(=O)N(CCc3cccc(F)c3)C2)CC1 (configuration not stated),n,n,23µM,n,n,n
Cc1ccc2oc(=O)n(CCNC(=O)Nc3ccccc3C)c2c1,n,x,n,x,n,n
O=C1NC(=O)N(Cc2ccccc2Cl)C(=O)/C1=C/c1cccs1,6.5µM,n,4.6µM,n,u,n
N#CN,n,x,n,x,x,x
CCOC(=O)C(O)(c1ccc(N(CC)C(=O)COc2ccccc2)cc1)C(F)(F)F (configuration not stated),u,n,u,n,n,n
COc1ccc(CCNC(C)CCc2ccc(OC)cc2)cc1 (configuration not stated),u,n,u,u,n,n
COC(=O)C1=C(c2ccc(C(C)=O)cc2)C[C@@H]2CC[C@H]1N2C(=O)N1CCCC1,u,n,u,n,n,n
O=C(Cn1c(=O)n(CC2CS2)c2ccccc21)N1CCCCCC1 (configuration not stated),n,n,n,n,n,n
Cc1cc(C)n(-c2nc3nonc3nc2Nc2cccc(C)c2C)n1,u,n,u,n,n,n
C/C(=C\c1ccc(N(C)C)cc1)[N+](=O)[O-],4.11µM,6.31µM,4.11µM,11.2µM,u,10µM
O=C(O)CNCP(=O)(O)O,n,x,n,x,x,x
O=C(O)CCC(=O)NCCC1=c2ccccc2=N/C1=C\c1c(O)n(Cc2ccc(F)cc2)c(=S)[nH]c1=O,n,n,n,n,u,n
O=P(Oc1ccc(Cl)cc1)(N1CC1)N1CC1,6.5µM,n,u,n,n,n
CC=CC(C)=CC(C)C(=O)CC(O)CC1CC(=O)NC(=O)C1 (configuration not stated),8.2µM,n,5.8µM,n,n,n
CCOP(=O)(OCC)c1nc(-c2cccc3ccccc23)oc1NCCc1ccc(OC)cc1,u,n,u,n,n,n
C=C1C(=O)O[C@@H]2C[C@@H](C)[C@@H]3C=CC(=O)[C@@]3(C)[C@@H](OC(=O)CC(=O)O[C@H]3[C@@H]4C(=C)C(=O)O[C@@H]4C[C@@H](C)[C@@H]4C=CC(=O)[C@]43C)[C@H]12,0.058µM,0.231µM,0.0731µM,u,0.251µM,0.562µM
Cc1ccc(NC(=O)N2CC2)cc1NC(=O)N1CC1,u,n,u,n,n,n
CC1OC(=O)C(C(C)C)NC(=O)C(C(C)C)OC(=O)C(C(C)C)NC(=O)C(C)OC(=O)C(C(C)C)NC(=O)C(C(C)C)OC(=O)C(C(C)C)NC(=O)C(C)OC(=O)C(C(C)C)NC(=O)C(C(C)C)OC(=O)C(C(C)C)NC1=O (configuration not stated),0.18µM,x,0.22µM,x,x,x

# Screening results as filed in PubChem.
